What all share (assay): yeast three-hybrid, YBZ-1, SC-Leu-His + 0.5 mM 3-AT, 4 days
What all share (conditions): tags: N-Gal4 AD-HA kept; label: inside an RPR1-promoter hybrid RNA with tandem MS2 sites; ssRNA

In assay [1] the target is PUM1 PUF domain R4-VPS (Homo sapiens, UniProt Q14671 828-1176, N971V;H972P;Q975S). The method in brief:
(§1)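 Pumilio-1 PUF domain libraries, randomized (NNK) at the three base-contacting residues of each repeat, were co-expressed with matching RNA elements from a centromeric plasmid in strain YBZ-1 (LexA–MS2 coat fusion, HIS3 reporter). Transformants were plated on SC-Leu (input) and SC-Leu-His + 0.5 mM 3-AT (selection) for four days, and repeat regions were PCR-amplified and Illumina-sequenced. The interaction score is the log2 change in variant frequency from input to selection, with pseudocount 1 where absent.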

Assay [2] has as its target PUM1 PUF domain R4-SNS (Homo sapiens, UniProt Q14671 828-1176, N971S;H972N;Q975S). In outline:
as §1

The target of assay [3] is T1, PUM1 PUF domain R6-SWD R7-NPG (Homo sapiens, UniProt Q14671 828-1176, N1043S;Y1044W;Q1047D;S1079N;N1080P;E1083G).
T1 sequence: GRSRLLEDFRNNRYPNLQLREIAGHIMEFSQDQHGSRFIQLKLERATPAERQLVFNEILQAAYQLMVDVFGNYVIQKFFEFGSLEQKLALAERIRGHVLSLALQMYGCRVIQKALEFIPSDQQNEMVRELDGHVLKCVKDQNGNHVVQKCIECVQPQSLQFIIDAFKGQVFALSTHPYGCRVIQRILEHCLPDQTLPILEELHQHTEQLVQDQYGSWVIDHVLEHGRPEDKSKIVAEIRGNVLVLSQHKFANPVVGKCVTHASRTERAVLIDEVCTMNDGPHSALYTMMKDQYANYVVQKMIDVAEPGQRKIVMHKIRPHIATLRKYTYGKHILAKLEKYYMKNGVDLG
In outline: as §1

The target in assay [4] is PUM1 PUF domain R5-GKH (Homo sapiens, UniProt Q14671 828-1176, C1007G;R1008K;Q1011H). The method in brief:
as §1

The target of assay [5] is PUM1 PUF domain R5-RYT (Homo sapiens, UniProt Q14671 828-1176, C1007R;R1008Y;Q1011T). In outline: as §1
Assay [6] deals with PUM1 PUF domain R5-NDG (Homo sapiens, UniProt Q14671 828-1176, C1007N;R1008D;Q1011G). The method in brief:
as §1

For assay [7], the target named is PUM1 PUF domain R8-SWE (Homo sapiens, UniProt Q14671 828-1176, N1122S;Y1123W;Q1126E). The method in brief:
as §1

Assay [8] has as its target PUM1 PUF domain R8-NWR (Homo sapiens, UniProt Q14671 828-1176, Y1123W;Q1126R). The method in brief:
as §1

Assay [9] has as its target PUM1 PUF domain R5-NAR (Homo sapiens, UniProt Q14671 828-1176, C1007N;R1008A;Q1011R). The method in brief: as §1
Assay [10] addresses PUM1 PUF domain R5-KTC (Homo sapiens, UniProt Q14671 828-1176, C1007K;R1008T;Q1011C). In outline: as §1
Assay [11] has as its target T2, PUM1 PUF domain R6-MYL (Homo sapiens, UniProt Q14671 828-1176, N1043M;Q1047L).
T2 sequence: T1 sequence with S216M, W217Y, D220L, N252S, P253N, G256E
In outline: as §1

The target in assay [12] is PUM1 PUF domain R4-LHW (Homo sapiens, UniProt Q14671 828-1176, N971L;Q975W). In outline:
as §1

The target in assay [13] is T3, PUM1 PUF domain R6-KFS (Homo sapiens, UniProt Q14671 828-1176, N1043K;Y1044F;Q1047S).
T3 sequence: T1 sequence with S216K, W217F, D220S, N252S, P253N, G256E
In outline:
as §1

Assay [14] addresses PUM1 PUF domain R3-CRC (Homo sapiens, UniProt Q14671 828-1176, Q939C). In outline: as §1
For assay [15], the target named is T4, PUM1 PUF domain R6-LWK (Homo sapiens, UniProt Q14671 828-1176, N1043L;Y1044W;Q1047K).
T4 sequence: T1 sequence with S216L, D220K, N252S, P253N, G256E
The method in brief:
as §1

The target of assay [16] is T5, PUM1 PUF domain R6-VWS (Homo sapiens, UniProt Q14671 828-1176, N1043V;Y1044W;Q1047S).
T5 sequence: T1 sequence with S216V, D220S, N252S, P253N, G256E
In outline:
as §1

Assay [17] addresses PUM1 PUF domain R4-EHA (Homo sapiens, UniProt Q14671 828-1176, N971E;Q975A). The method in brief:
as §1

In assay [18] the target is PUM1 PUF domain R4-VCA (Homo sapiens, UniProt Q14671 828-1176, N971V;H972C;Q975A). In outline: as §1
Assay [19] has as its target PUM1 PUF domain R5-KHI (Homo sapiens, UniProt Q14671 828-1176, C1007K;R1008H;Q1011I). The method in brief: as §1
Assay [20] concerns the target PUM1 PUF domain R3-RAA (Homo sapiens, UniProt Q14671 828-1176, C935R;R936A;Q939A). In outline: as §1

Numbering of substitutions follows the chain as printed.

For “GGCUAGAACUAGUGGAUCCCCCGGCGCCCGGCGGCUCGAGCCCGGGUAAGUGUACAUAGUCUGCAUGCCGCCGGGCGCCAUGCCUGCAGGUCGACUCUAGAAAACAUG”, the values for the binding signal in assay [1] and in assay [2] were 2.28 log2 enrichment (interaction score) and 0.99 log2 enrichment (interaction score), respectively.
With “GGCUAGAACUAGUGGAUCCCCCGGCGCCCGGCGGCUCGAGCCCGGGUAAGUUGAAAUAGUCUGCAUGCCGCCGGGCGCCAUGCCUGCAGGUCGACUCUAGAAAACAUG”, in assay [3], the binding signal is 5.9 log2 enrichment (interaction score).
Turning to “GGCUAGAACUAGUGGAUCCCCCGGCGCCCGGCGGCUCGAGCCCGGGUAAGUGUUAAUAGUCUGCAUGCCGCCGGGCGCCAUGCCUGCAGGUCGACUCUAGAAAACAUG”, the figures for the binding signal in assay [4], in assay [5] and in assay [6] were 3.15 log2 enrichment (interaction score), 3.93 log2 enrichment (interaction score) and 3.34 log2 enrichment (interaction score), respectively.
For the sequence “GGCUAGAACUAGUGGAUCCCCCGGCGCCCGGCGGCUCGAGCCCGGGUAAGCGUAAAUAGUCUGCAUGCCGCCGGGCGCCAUGCCUGCAGGUCGACUCUAGAAAACAUG”, the binding signal in [7] is 2.43 log2 enrichment (interaction score); in assay [8], 3.79 log2 enrichment (interaction score).
As to “GGCUAGAACUAGUGGAUCCCCCGGCGCCCGGCGGCUCGAGCCCGGGUAAGUGUCAAUAGUCUGCAUGCCGCCGGGCGCCAUGCCUGCAGGUCGACUCUAGAAAACAUG”, the binding signal in assay [9] was 4.29 log2 enrichment (interaction score); in assay [10], 4.69 log2 enrichment (interaction score).
In the case of “GGCUAGAACUAGUGGAUCCCCCGGCGCCCGGCGGCUCGAGCCCGGGUAAGUGUAAAUAGUCUGCAUGCCGCCGGGCGCCAUGCCUGCAGGUCGACUCUAGAAAACAUG”, the binding signal in assay [5] was 1.24 log2 enrichment (interaction score); in assay [11], 4.67 log2 enrichment (interaction score); in [12] it was 3.75 log2 enrichment (interaction score); in assay [13], 3.11 log2 enrichment (interaction score); in assay [14], 2.51 log2 enrichment (interaction score); in [1] it was 1.66 log2 enrichment (interaction score). The binding signal in assay [8] is 2.23 log2 enrichment (interaction score); in assay [15], 5.88 log2 enrichment (interaction score); in assay [16], 2.66 log2 enrichment (interaction score); in assay [2] it was 2.68 log2 enrichment (interaction score).
For “GGCUAGAACUAGUGGAUCCCCCGGCGCCCGGCGGCUCGAGCCCGGGUAAGUGUAUAUAGUCUGCAUGCCGCCGGGCGCCAUGCCUGCAGGUCGACUCUAGAAAACAUG”, the binding signal in assay [17] is 2.96 log2 enrichment (interaction score); in assay [1] it was 2.93 log2 enrichment (interaction score); in assay [2], 2.15 log2 enrichment (interaction score); in assay [18], 2.82 log2 enrichment (interaction score).
Turning to “GGCUAGAACUAGUGGAUCCCCCGGCGCCCGGCGGCUCGAGCCCGGGUAAGUGUGAAUAGUCUGCAUGCCGCCGGGCGCCAUGCCUGCAGGUCGACUCUAGAAAACAUG”, the binding signal in assay [19] is 4.47 log2 enrichment (interaction score).
Take “GGCUAGAACUAGUGGAUCCCCCGGCGCCCGGCGGCUCGAGCCCGGGUAAGUGAAAAUAGUCUGCAUGCCGCCGGGCGCCAUGCCUGCAGGUCGACUCUAGAAAACAUG”: the binding signal in assay [16] was 7.2 log2 enrichment (interaction score).
Take “GGCUAGAACUAGUGGAUCCCCCGGCGCCCGGCGGCUCGAGCCCGGGUAAGUGUAAUUAGUCUGCAUGCCGCCGGGCGCCAUGCCUGCAGGUCGACUCUAGAAAACAUG”: the binding signal was 3.66 log2 enrichment (interaction score) in [20] and 2.22 log2 enrichment (interaction score) in assay [14].
For “GGCUAGAACUAGUGGAUCCCCCGGCGCCCGGCGGCUCGAGCCCGGGUAAGUGUAAGUAGUCUGCAUGCCGCCGGGCGCCAUGCCUGCAGGUCGACUCUAGAAAACAUG”, in assay [14], the binding signal was 2.62 log2 enrichment (interaction score).
